Values without a mark were called inactive. Records with an inconclusive call do not appear. Entries that show only a call come without a potency. Calls of active or inactive are those of the source. Unless noted, the call rests on the fitted dose curve; in most records, active means well fitted curve in the direction sought with a large enough effect in the repeat runs; inconclusive means weak or mixed curves; inactive means no such curve, though single readings can be large; an effect the other way counts as inactive or inconclusive.
Legend:
[1] = A CellTox Green Cytotoxicity Assay to monitor cytotoxicity in HepG2 cells - 0 hour (AID 1224882); further: nearly all actives have a fitted effect of over 35% in size; further: potency means the concentration at half of the fitted maximal effect
How it was run: (§1)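 HepG2, 600 cells/well premixed w/ CellTox Green; 5 h settle, 37 C/5% CO2; pintool cpd add (DMSO); 37 C, 40 h; fluorescence read at 0, 8, 16, 24, 32, 40 h.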

[2] = A CellTox Green Cytotoxicity Assay to monitor cytotoxicity in HepG2 cells - 32 hour (AID 1224883); further: nearly all actives have a fitted effect of over 50% in size; further: potency means the concentration at half of the fitted maximal effect
How it was run: as §1

[3] = qHTS RealTime-Glo MT Cell Viability Assay in HepG2 cells - 16 hour (AID 1224885); further: nearly all actives have a fitted effect of over 50% in size
How it was run: (§2)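 Cell number in HepG2 cultures estimated from NanoLuc luminescence generated by metabolic reduction of a prosubstrate by living cells. The homogeneous, nonlytic format allowed repeated reads at 0, 8, 16, 24, 32 and 40 h of compound exposure.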

[4] = qHTS RealTime-Glo MT Cell Viability Assay in HEK293 cells - 8 hour (AID 1224887); further: nearly all actives have a fitted effect of over 50% in size; further: potency means the concentration at half of the fitted maximal effect
How it was run: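 Luminescence readout at each listed time point; HEK293, 600 cells/well, RealTime-Glo MT reagent added with cells; compounds pinned (23 nL in DMSO) after 5 h at 37 C; continuous culture at 37 C.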

[5] = A CellTox Green Cytotoxicity Assay to monitor cytotoxicity in HEK293 cells - 16 hour (AID 1224888); further: nearly all actives have a fitted effect of over 35% in size
How it was run: (§3)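 Read-out: fluorescence of a cell-impermeant cyanine dye staining DNA of dead cells, proportional to cytotoxicity. HEK293, 600 cells/well with reagent, compound (23 nL DMSO) added after 5 h; reads at 0, 8, 16, 24, 32, 40 h.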

[6] = qHTS RealTime-Glo MT Cell Viability Assay in HepG2 cells - 0 hour (AID 1224889); further: nearly all actives have a fitted effect of over 50% in size; further: potency means the concentration at half of the fitted maximal effect
How it was run: as §2

[7] = A CellTox Green Cytotoxicity Assay to monitor cytotoxicity in HepG2 cells - 8 hour (AID 1224890); further: nearly all actives have a fitted effect of over 45% in size
How it was run: as §1

[8] = qHTS assay to identify small molecule antagonists of the androgen receptor (AR) signaling pathway using the MDA cell line in the presence of 0.5 nM R1881 - cell viability counter screen (AID 1259242); further: nearly all actives have a fitted effect of over 45% in size
How it was run: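 Live-cell protease fluorescence, CellTiter-Fluor, 30 min at 37C. Cells: MDA-kb2, 3,000/well, preincubated 5 hr. Compounds plus 0.5 nM R1881 final, 16 hr, 37C, 0% CO2.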

[9] = qHTS assay to identify small molecule HDAC inhibitors (AID 1259364);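 further: wild-type HCT-116 cells with endogenous class I/II HDAC activity; top concentration of the series differs between compounds; nearly all actives have a fitted effect of over 45% in size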
How it was run: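 HCT-116 (wild type), 1,500 cells/well, overnight; compound 2 hr 37C 5% CO2; HDAC-Glo I/II reagent 30 min RT; luminescence readout.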

[10] = qHTS assay to identify small molecule HDAC inhibitors - cell viability counter screen (AID 1259365)
How it was run: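 After overnight seeding at 1,500 cells per well, wild-type HCT-116 cultures took up compounds in DMSO for 2hr at 37 C. Viable cell content came from luminescence with CellTiter-Glo.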

[11] = qHTS assay to identify small molecule agonists of the sonic hedgehog signaling (Shh) pathway - cell viability counter screen (AID 1259366); further: nearly all actives have a fitted effect of over 50% in size; further: potency means the concentration at half of the fitted maximal effect
How it was run: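 Same-well cytotoxicity read. Gli1-Luc reporter 3T3 cells; compounds 24hr, 37C/5% CO2; CellTiter-Fluor fluorescence.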

[12] = qHTS assay to identify small molecule antagonists of the sonic hedgehog signaling (Shh) pathway - cell viability counter screen (AID 1259367); further: nearly all actives have a fitted effect of over 55% in size
How it was run: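 Tox21 library chemicals were tested on a Gli1-Luc NIH/3T3 clone (2,000 cells/well) stimulated by conditioned medium; viability was quantified as fluorescence from CellTiter-Fluor reagent added at 23 hr.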

[13] = qHTS assay to identify small molecule agonists of the sonic hedgehog signaling (Shh) pathway (AID 1259368; calls by dose curve;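 further: NIH/3T3-derived 3T3Gli1-Luc cells carrying a stable Gli1-driven firefly luciferase reporter; series mostly up to about 92 µM; nearly all actives have a fitted effect of over 15% in size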)
How it was run: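 Read-out: firefly luciferase luminescence from a Gli1 response element reporter stably integrated in NIH/3T3-derived 3T3Gli1-Luc cells, measured 30 min at room temperature after reagent addition. Compound exposure lasted 24 hr at 37 C, 5% CO2.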

[14] = qHTS RealTime-Glo MT Cell Viability Assay in HEK293 cells - 24 hour (AID 1224886); further: nearly all actives have a fitted effect of over 50% in size; further: potency means the concentration at half of the fitted maximal effect
How it was run: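 Homogeneous bioluminescent viability format in HEK293 cells (600 cells/well). Following 5 h at 37 C/5% CO2, 23 nL compound was pintooled; the signal was measured repeatedly during 40 h incubation.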

[15] = biological target: Estrogen receptor (Homo sapiens) (UniProt P03372); experiment: qHTS assay to identify small molecule antagonists of the estrogen receptor alpha (ER-alpha) signaling pathway using the BG1 cell line in the presence of 0.1 nM 17-beta-estradiol (AID 1259244); further: nearly all actives have a fitted effect of over 50% in size; further: potency means the concentration at half of the fitted maximal effect
How it was run: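 Luminescence after ONE-Glo (30 min, room temperature) measured ERE-luciferase activity in VM7Luc4E2 cells treated 22 h with compound and 0.1 nM final 17beta-estradiol as stimulator.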

[16] = qHTS assay to identify small molecule phospholipidosis (PLD) inducers (AID 1259344; active means well fitted curve in the direction sought with a large enough effect; an effect the other way counts as inactive or inconclusive)
How it was run: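 Image-based: LipidTOX Red pit count/intensity per well and per cell; HepG2, 24 h compound at 37 C, PFA fixation, Hoechst counterstain.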

[17] = qHTS assay to identify small molecule antagonists of the sonic hedgehog signaling (Shh) pathway (AID 1259369; calls by dose curve; further: nearly all actives have a fitted effect of over 45% in size; further: potency means the concentration at half of the fitted maximal effect)
How it was run: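 Luminescence readout: firefly Luc under Gli1 response element in 3T3Gli1-Luc cells (NIH/3T3 clone). Antagonist mode, stimulation by conditioned medium; compound exposure 24hr at 37 C, 5% CO2.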

[18] = qHTS assay to identify small molecule antagonists of the estrogen receptor alpha (ER-alpha) signaling pathway using the BG1 cell line in the presence of 0.1 nM 17-beta-estradiol - cell viability counter screen (AID 1259241); further: nearly all actives have a fitted effect of over 40% in size
How it was run: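 Estradiol-stimulated (0.1 nM) VM7Luc4E2 cells exposed to compounds 22 hr; viability measured by fluorescence of cleaved CellTiter-Fluor substrate after 30 min.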

[19] = biological target: Androgen receptor (Homo sapiens) (UniProt P10275); experiment: qHTS assay to identify small molecule antagonists of the androgen receptor (AR) signaling pathway using the MDA cell line in the presence of 0.5 nM R1881 (AID 1259243); further: nearly all actives have a fitted effect of over 50% in size
How it was run: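 MDA-kb2, MMTV-luc (AR/GR elements); 3,000 cells/well; cpd + 0.5 nM R1881 final; 16 hr 37C, 0% CO2; ONE-Glo 30 min RT; luminescence.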

[20] = A CellTox Green Cytotoxicity Assay to monitor cytotoxicity in HEK293 cells - 8 hour (AID 1224884); further: nearly all actives have a fitted effect of over 35% in size
How it was run: as §3

Sequence of Estrogen receptor (Homo sapiens) (P03372 whole entry, looked up): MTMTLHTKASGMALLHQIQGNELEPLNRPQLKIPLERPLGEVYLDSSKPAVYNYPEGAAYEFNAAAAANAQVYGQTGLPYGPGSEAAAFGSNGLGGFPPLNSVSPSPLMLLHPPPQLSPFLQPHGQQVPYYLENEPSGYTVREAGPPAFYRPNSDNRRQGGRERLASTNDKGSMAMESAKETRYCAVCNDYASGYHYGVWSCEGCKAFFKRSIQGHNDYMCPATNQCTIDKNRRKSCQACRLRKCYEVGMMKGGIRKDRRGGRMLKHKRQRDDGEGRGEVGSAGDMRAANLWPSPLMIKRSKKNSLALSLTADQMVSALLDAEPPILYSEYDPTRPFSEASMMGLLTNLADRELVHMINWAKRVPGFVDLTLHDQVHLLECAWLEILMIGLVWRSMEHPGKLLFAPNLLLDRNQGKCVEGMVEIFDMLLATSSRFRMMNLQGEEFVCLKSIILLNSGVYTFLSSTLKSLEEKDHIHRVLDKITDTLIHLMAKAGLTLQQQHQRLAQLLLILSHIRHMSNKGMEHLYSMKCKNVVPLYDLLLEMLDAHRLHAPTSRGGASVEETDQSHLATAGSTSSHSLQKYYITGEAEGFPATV
Sequence of Androgen receptor (Homo sapiens) (P10275 whole entry, looked up): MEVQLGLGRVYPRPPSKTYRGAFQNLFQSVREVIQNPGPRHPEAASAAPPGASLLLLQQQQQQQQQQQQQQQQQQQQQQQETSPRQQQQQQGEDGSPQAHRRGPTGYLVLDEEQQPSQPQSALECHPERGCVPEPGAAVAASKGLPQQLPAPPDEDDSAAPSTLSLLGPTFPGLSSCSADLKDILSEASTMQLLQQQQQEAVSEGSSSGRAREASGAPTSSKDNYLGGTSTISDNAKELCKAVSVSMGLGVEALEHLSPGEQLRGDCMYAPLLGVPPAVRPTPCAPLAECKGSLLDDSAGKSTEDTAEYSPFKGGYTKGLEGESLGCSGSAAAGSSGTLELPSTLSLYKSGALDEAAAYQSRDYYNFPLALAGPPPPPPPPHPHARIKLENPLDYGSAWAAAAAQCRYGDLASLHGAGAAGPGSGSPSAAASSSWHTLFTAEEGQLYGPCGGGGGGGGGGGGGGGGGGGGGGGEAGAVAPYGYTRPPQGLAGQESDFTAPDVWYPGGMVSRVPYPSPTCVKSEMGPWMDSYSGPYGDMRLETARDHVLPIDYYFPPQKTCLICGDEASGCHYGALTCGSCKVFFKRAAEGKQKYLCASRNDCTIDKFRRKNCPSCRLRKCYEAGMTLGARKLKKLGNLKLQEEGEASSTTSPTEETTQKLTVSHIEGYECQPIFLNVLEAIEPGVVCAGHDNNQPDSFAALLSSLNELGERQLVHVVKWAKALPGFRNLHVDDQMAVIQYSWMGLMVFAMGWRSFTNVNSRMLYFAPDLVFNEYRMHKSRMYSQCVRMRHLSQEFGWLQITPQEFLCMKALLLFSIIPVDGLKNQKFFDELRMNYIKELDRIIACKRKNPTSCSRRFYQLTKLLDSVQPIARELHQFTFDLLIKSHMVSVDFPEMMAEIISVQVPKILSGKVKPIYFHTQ

SMILES	Potency [1]	Potency [2]	Potency [3]	Potency [4]	Potency [5]	Potency [6]	Potency [7]	Potency [8]	Potency [9]	Potency [10]	Potency [11]	Potency [12]	outcome [13]	Potency [14]	Potency [15]	Potency [16]	Potency [17]	Potency [18]	Potency [19]	Potency [20]
C/C=C/C=C/CO	inactive	inactive	inactive	inactive	inactive	inactive	inactive	inactive	inactive	inactive	inactive	inactive	inactive	–	–	–	–	–	–	–
Nc1c(CC(=O)O)cccc1C(=O)c1ccc(Br)cc1	inactive	inactive	inactive	inactive	inactive	inactive	inactive	inactive	inactive	inactive	inactive	inactive	inactive	inactive	inactive	inactive	inactive	–	–	–
Cc1cc(C(=O)O)ccc1[N+](=O)[O-]	inactive	inactive	inactive	inactive	inactive	inactive	inactive	inactive	inactive	inactive	inactive	–	inactive	inactive	inactive	–	inactive	–	–	–
COc1cc2nc(N(C)CCCNC(=O)C3CCCO3)nc(N)c2cc1OC (stereo not given)	inactive	inactive	inactive	inactive	inactive	inactive	inactive	inactive	inactive	inactive	inactive	–	inactive	–	23.7 µM (active)	–	13.3 µM (active)	–	–	–
CCOc1ccc(O)cc1	inactive	inactive	inactive	–	inactive	inactive	inactive	inactive	inactive	inactive	inactive	inactive	inactive	–	inactive	–	15.4 µM (active)	inactive	–	–
C=C1C(=C/C=C2\CCC[C@]3(C)[C@@H]([C@H](C)/C=C/[C@@H](O)C4CC4)CC[C@@H]23)C[C@@H](O)C[C@@H]1O	inactive	inactive	inactive	19 µM (active)	–	inactive	inactive	inactive	inactive	inactive	inactive	–	inactive	19 µM (active)	–	–	0.0007 µM (active)	inactive	–	–
CCOC(=O)C(F)(F)F	inactive	inactive	inactive	inactive	inactive	inactive	inactive	inactive	inactive	inactive	inactive	inactive	inactive	inactive	–	–	inactive	inactive	–	–
CCc1cc(C2=C(C(=O)O)N(c3ccccc3C(F)(F)F)S(=O)(=O)c3ccccc32)cc2c1OCO2	inactive	inactive	inactive	inactive	inactive	24.3 µM (active)	inactive	inactive	inactive	inactive	12.1 µM (active)	–	inactive	inactive	–	–	inactive	inactive	–	–
CCCCC(CC)COC(=O)COc1ccc(Cl)cc1Cl (stereo not given)	inactive	inactive	inactive	inactive	inactive	inactive	inactive	inactive	inactive	inactive	inactive	inactive	inactive	inactive	–	–	–	inactive	–	–
CNC(=O)CN(CCN(CCN(CC(=O)[O-])CC(=O)NC)CC(=O)[O-])CC(=O)[O-].O.[Gd+3]	inactive	inactive	inactive	inactive	inactive	inactive	inactive	inactive	inactive	inactive	inactive	inactive	inactive	inactive	inactive	inactive	–	inactive	–	–
C[C@@H]1C[C@H]2[C@@H]3CCC4=CC(=O)C=C[C@]4(C)[C@@]3(F)[C@@H](O)C[C@]2(C)[C@@]1(O)C(=O)COC(=O)c1ccncc1	inactive	inactive	inactive	inactive	inactive	1.07 µM (active)	inactive	inactive	inactive	inactive	inactive	–	inactive	inactive	inactive	–	–	inactive	–	–
CCCCCCCCCCCC(=O)OC[C@@H](O)[C@H]1OC[C@H](OCCO)[C@H]1OCCO	inactive	inactive	inactive	inactive	inactive	inactive	inactive	inactive	inactive	inactive	inactive	inactive	inactive	inactive	inactive	–	inactive	inactive	–	–
C=CCOC(=O)CCC1CCCCC1	inactive	inactive	inactive	inactive	inactive	inactive	inactive	inactive	inactive	inactive	inactive	inactive	inactive	inactive	–	–	–	inactive	–	–
OC(C#CCN1CCCC1)(c1ccccc1)c1ccccc1	inactive	inactive	inactive	inactive	inactive	inactive	–	inactive	inactive	inactive	inactive	–	inactive	inactive	–	–	–	–	–	–
C[N+]1(C)CCC(OC(=O)C(O)(c2ccccc2)C2CCCC2)C1 (stereo not given)	26.8 µM (active)	inactive	inactive	inactive	–	inactive	inactive	inactive	inactive	inactive	inactive	inactive	inactive	inactive	inactive	inactive	inactive	–	–	–
CCCOC(C(=O)OC1CCN(C)CC1)(c1ccccc1)c1ccccc1	inactive	21.3 µM (active)	inactive	inactive	–	–	–	inactive	inactive	inactive	13.3 µM (active)	–	inactive	–	inactive	–	21.1 µM (active)	inactive	–	–
CC(=O)[O][Al]	inactive	inactive	inactive	inactive	inactive	inactive	inactive	inactive	inactive	inactive	inactive	inactive	inactive	inactive	–	–	inactive	inactive	–	–
Cn1c(=O)cc(Oc2ccc(F)cc2F)c2cnc(NCC(C)(C)O)nc21	inactive	inactive	inactive	inactive	–	inactive	–	inactive	inactive	inactive	inactive	–	inactive	–	–	–	–	–	–	–
COC(=O)c1ccc(I)cc1S(=O)(=O)NC(=O)Nc1nc(C)nc(OC)n1	inactive	inactive	inactive	inactive	inactive	inactive	inactive	inactive	inactive	inactive	inactive	inactive	inactive	inactive	–	–	inactive	inactive	–	–
C[C@H](CCC(=O)O)[C@H]1CC[C@H]2[C@@H]3CC[C@@H]4C[C@H](O)CC[C@]4(C)[C@H]3C[C@H](O)[C@]12C	inactive	inactive	inactive	–	–	inactive	inactive	inactive	inactive	inactive	–	–	inactive	inactive	inactive	–	–	inactive	–	–
O=C(O)c1ccco1	inactive	inactive	inactive	inactive	inactive	inactive	inactive	inactive	inactive	inactive	inactive	inactive	inactive	inactive	inactive	–	–	inactive	–	–
CC(CC=O)c1ccccc1 (stereo not given)	inactive	inactive	inactive	inactive	inactive	inactive	inactive	inactive	inactive	inactive	inactive	inactive	inactive	inactive	inactive	–	–	inactive	–	–
O=[N+]([O-])c1cccc(S(=O)(=O)O)c1	inactive	inactive	inactive	–	–	inactive	inactive	–	inactive	inactive	inactive	inactive	inactive	22.2 µM (active)	–	–	inactive	inactive	–	–
CC/C=C\CCOC(=O)CC	inactive	inactive	inactive	inactive	–	inactive	inactive	inactive	inactive	inactive	inactive	inactive	inactive	inactive	–	–	inactive	inactive	–	–
CCCCCCCCCCO[C@@H]1O[C@H](CO)[C@@H](O)[C@H](O)[C@H]1O	inactive	inactive	inactive	inactive	inactive	inactive	inactive	inactive	inactive	inactive	inactive	inactive	inactive	–	inactive	–	–	inactive	–	–
OCCNCc1ccccc1	inactive	inactive	inactive	inactive	inactive	inactive	inactive	inactive	inactive	inactive	inactive	–	inactive	inactive	inactive	–	inactive	inactive	inactive	–
CN(C)CCN(Cc1ccsc1)c1ccccn1	inactive	inactive	inactive	inactive	inactive	inactive	–	inactive	inactive	inactive	inactive	inactive	inactive	inactive	inactive	–	inactive	inactive	inactive	–
CCN(CC)CCOC(=O)C(Cc1cccc2ccccc12)CC1CCCO1 (stereo not given)	–	inactive	inactive	inactive	–	inactive	–	inactive	inactive	inactive	inactive	inactive	inactive	–	–	inactive	inactive	inactive	–	inactive
